D2 ag-1 = activates the human D2 dopamine receptor; P14416; HEK293 T-REx D2 cells, calcium flux agonist mode; activation, % at 2 µM; hit rate 0.53% among 340,000; AID 485358;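 active means activation over 3 SD above normal in the single-dose calcium agonist read, cut at about 30% in these data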; further: 0% is about no effect
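HEK293 Trex D2 cells, tetracycline-induced, o/n 30 C 5% CO2; no-wash Ca dye, RT 30–90 min; 10-cycle baseline, 23 nl cpd added, kinetic Ca read 180 s; agonist hits = positive Ca response.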
D2 ag-2 = activates the human D2 dopamine receptor | P14416 | DiscoveRx PathHunter D2 beta-arrestin, luminescence, 90 min; 100% = 57 uM dopamine signal | activation, % (no concentration beside the values) | hit rate 0.084% among 360,000 | AID 624465; in the data active means activation above about 40%; inconclusive means between about 15% and that limit
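Agonist mode: compounds alone added to overnight-plated D2 PathHunter cells for 90 min at 37 C, with 57 uM final dopamine (EC100) defining full response. Beta-arrestin recruitment detected by chemiluminescent reagent, read after 1 h at ambient temperature.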
D2 PAM-1 = positive allosteric modulators of human D2 dopamine receptor | HEK293 T-REx D2, calcium flux, EC20 dopamine potentiation | hit rate 0.34% among 340,000 | AID 485347 | potentiation, % at 10 µM;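 active means potentiation over 3 SD above the plate norm, cut at about 30% in these data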; further: 0% is about no effect
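Using a no-wash calcium dye in inducible, force-coupled HEK293 Trex cells expressing D2, we tracked fluorescence each second for 180 s after compound, then for 180 s after EC20 dopamine to detect augmented signalling.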
D2 antagonist = antagonizes the human D2 dopamine receptor; P14416; HEK293 TREx D2 cells, calcium flux, dopamine EC80; inhibition, % at 10 µM; hit rate 2% among 340,000; in the data active means inhibition above about 30%; inactive means below that, where a call was filed; further: 0% is about no effect
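Read-out: kinetic calcium fluorescence (1 cycle/s) in inducible HEK293 T-REx D2 cells after an EC80 dopamine addition that followed 180 s compound preincubation. Loss of the dopamine response indicates antagonism.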
D2 PAM-2 = human D2 receptor positive allosteric modulation. hit rate 0.23% among 360,000. DiscoveRx D2 beta-arrestin cells, luminescence, 90 min; 100% = 57 uM dopamine signal. P14416. AID 624464. potentiation, % (test concentration not listed); in the data active means potentiation above about 50%; inconclusive means mostly about 30% to 49%
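PathHunter beta-arrestin assay in DiscoveRx D2 cells. Compounds were added with an EC20 of dopamine (50 nM final) for 90 min at 37 deg C. Luminescence was read 1 h after detection reagent, with 57 uM dopamine as the EC100 control.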
D3 ag = D3 receptor agonism confirmed, beta-arrestin readout; shares compounds with D2 ag-1; DiscoveRx D3 beta-arrestin cells, luminescence, 90 min; Potency, µM (highest dose often 76.9 µM), without a hit: at the top dose activation, actives largely listed as activators; hit rate 4% among 2,300; AID 720506;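 further: potency means the concentration at half of the fitted maximal effect; 100% = dopamine control response; nearly all actives have a fitted effect of over 70% in size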
Target sequence (P35462 whole entry, looked up): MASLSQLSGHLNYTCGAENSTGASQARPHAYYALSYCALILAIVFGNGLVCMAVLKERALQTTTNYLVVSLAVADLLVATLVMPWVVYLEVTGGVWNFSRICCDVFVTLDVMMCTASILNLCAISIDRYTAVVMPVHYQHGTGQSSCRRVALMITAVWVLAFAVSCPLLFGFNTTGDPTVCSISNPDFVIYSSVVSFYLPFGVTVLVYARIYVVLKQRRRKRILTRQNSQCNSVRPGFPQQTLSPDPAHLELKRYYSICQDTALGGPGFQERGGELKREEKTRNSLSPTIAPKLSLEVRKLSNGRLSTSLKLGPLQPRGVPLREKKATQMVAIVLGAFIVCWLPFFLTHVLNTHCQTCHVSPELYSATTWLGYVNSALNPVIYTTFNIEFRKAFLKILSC
D2 ag-3 = counter-screen for D3 agonists: human D2 dopamine receptor agonism; shares compounds with D2 ag-1; DiscoveRx PathHunter D2 beta-arrestin, luminescence, 90 min; response scale: percent relative to full dopamine signal; Potency, µM (highest dose often 76.9 µM), for the others: top-dose activation, usual class: activators; hit rate 5.9% among 2,300; further: potency means the concentration at half of the fitted maximal effect; % of control where 0% means no effect; nearly all actives have a fitted effect of over 70% in size
* hit, by the source's call. The list is not random: actives were taken first. Their share in the collection is about 2.4%. Unless noted, the call rests on the fitted dose curve; in most records, active means well fitted activation curve with a large enough effect; inconclusive means small, poorly fitted or top-dose-only effect; inactive means flat fitted curve, though single readings scatter.

For O=C(O)CCn1cc(-c2ccc(F)cc2)nc1-c1ccncc1 the results were D2 ag-2 -1, D2 PAM-2 -7, D3 ag -13% and D2 ag-3 -5%.
Screening Cc1ccccc1Nc1ncnc2c1c(-c1ccccc1)cn2-c1ccc(F)cc1 returned D2 ag-1 0 and D2 PAM-1 20.
CCc1cccc(CC)c1NC(=O)c1ccccc1 was read as D2 ag-1 -1, D2 ag-2 -4, D2 PAM-1 5, D2 antagonist 21 and D2 PAM-2 -3.
`COc1ccc(S(=O)(=O)NC(=O)C2(C)CCN2C(=O)C2(c3ccccc3)CCCC2)cc1` (stereo not given) gave D2 ag-2 -5 and D2 PAM-2 2.
CCCNC(=O)C(Cc1ccc(I)cc1)NC(=O)c1ccc(C#N)cc1 (stereo not given) was read as D2 ag-1 0, D2 ag-2 -3, D2 PAM-1 -3, D2 antagonist -2, D2 PAM-2 -4, D3 ag -8% and D2 ag-3 -2%.
CCCCCCCCC(NC(=O)c1ccc(C#N)cc1)C(=O)NCCC (stereo not given) was read as D2 ag-1 0, D2 ag-2 -3, D2 PAM-1 -1, D2 antagonist 0, D2 PAM-2 -4, D3 ag -13% and D2 ag-3 -2%.
c1ccc(-c2ccccc2OCCOCCN2CCNCC2)cc1 was read as D2 ag-1 1, D2 ag-2 -2, D2 PAM-1 -25, D2 antagonist -30 and D2 PAM-2 -14.
For COc1ccc(-c2cc(C(=O)N3CCCC(C(F)(F)F)C3)c3ccccc3n2)cc1 (stereo not given) the results were D2 ag-1 0, D2 ag-2 2, D2 PAM-1 9, D2 antagonist 7, D2 PAM-2 1, D3 ag -7% and D2 ag-3 -2%.
Cc1cc(C(=O)OCC(=O)NCc2ccccc2)c2ccccc2n1 was read as D2 ag-2 7 and D2 PAM-2 -22.
Cc1nc2nc(C)c(CCC(=O)NCCCN3CCN(c4cccc(Cl)c4)CC3)c(C)n2n1 was read as D2 ag-1 75*, D2 ag-2 inconclusive, D2 PAM-1 -14, D2 antagonist 73*, D2 PAM-2 -16, D3 ag 10% and D2 ag-3 inconclusive.
N/C(=N\c1nc2c(c(=O)[nH]1)CCCC2)Nc1ccccc1 was read as D2 ag-1 0, D2 ag-2 0, D2 PAM-1 8, D2 antagonist -4 and D2 PAM-2 11.
For CCCCn1c(N)c(N(CCC(C)C)C(=O)C2CC(=O)N(CCc3ccc(OC)c(OC)c3)C2)c(=O)[nH]c1=O (stereo not given) the results were D2 ag-1 0, D2 ag-2 -1, D2 PAM-1 6, D2 antagonist 9, D2 PAM-2 4, D3 ag -1% and D2 ag-3 -4%.
Screening NC(=NC(=O)c1ccc(Cl)cc1)N1N=CCC1c1ccccc1 (stereo not given) returned D2 ag-1 50*, D2 ag-2 -4, D2 PAM-1 -6, D2 antagonist 23, D2 PAM-2 2, D3 ag -2% and D2 ag-3 5%.
O=c1c2ccccc2n(Cc2ccccc2F)c(=O)n1-c1cccc(F)c1 was read as D2 ag-1 -1 and D2 PAM-1 -3.
For CCCSc1ncc(Cl)c(C(=O)Nc2c(C(=O)Nc3ccc(OC)cc3)oc3ccccc23)n1 the results were D2 PAM-1 15.
For COc1cccc(S(=O)(=O)NC2CCN(C#N)C2)c1 (stereo not given) the results were D2 ag-1 0, D2 PAM-1 5, D2 antagonist 1, D3 ag -6% and D2 ag-3 -2%.
`CC(c1ccccc1)n1c(-c2cccs2)nc2c(c(=O)c3ccccc3n2C)c1=O` (stereo not given) gave D2 ag-1 2, D2 ag-2 -2, D2 PAM-1 20, D2 antagonist 9, D2 PAM-2 -9, D3 ag -10% and D2 ag-3 -5%.
Cn1c(N2CCN(c3ccccn3)CC2)nc2c1c(=O)n(Cc1ccccc1Cl)c(=O)n2C was read as D2 ag-2 -2 and D2 PAM-2 -16.
O=C(Nc1ccc(C(=O)N2CCCCC2)cc1)c1nsc2ccccc12 was read as D2 ag-1 -1 and D2 PAM-1 1.
For CCN(C(=O)CSc1nnc(-c2ccc(C)cc2)n1N)c1c(N)n(Cc2ccccc2)c(=O)[nH]c1=O the results were D2 ag-1 -1, D2 ag-2 6, D2 PAM-1 -1, D2 antagonist -7, D2 PAM-2 -22, D3 ag -5% and D2 ag-3 -6%.
`CC(C)CCn1nnnc1CN1CCN(c2ccccc2)CC1` gave D2 ag-1 52*, D2 ag-2 4, D2 PAM-1 -19, D2 antagonist 50*, D2 PAM-2 -6, D3 ag -7% and D2 ag-3 10%.
For COc1ccc(Cl)cc1N(C(=O)c1ccco1)C(C(=O)NC1CCCC1)c1cccnc1 (stereo not given) the results were D2 ag-1 -2, D2 ag-2 -5, D2 PAM-1 -3, D2 antagonist 4 and D2 PAM-2 -10.
Cc1cc(C)cc(N(C(=O)c2sc(C)nc2C)C(C(=O)NCc2ccco2)c2ccccc2)c1 (stereo not given) was read as D2 ag-1 0, D2 ag-2 1, D2 PAM-1 0, D2 antagonist -7 and D2 PAM-2 -13.
COc1ccc(S(N)(=O)=O)cc1C(=O)NCCCN1CCN(c2ccccc2OC)CC1 was read as D2 ag-1 60*, D2 ag-2 8, D2 PAM-1 -31, D2 antagonist 77*, D2 PAM-2 -36, D3 ag -2% and D2 ag-3 2%.
COc1ccc(NC(=O)CN(C)C(=O)Cc2ccc3c(c2)OCCO3)cc1 was read as D2 ag-1 1, D2 ag-2 2, D2 PAM-1 0, D2 antagonist -32 and D2 PAM-2 4.
Screening O=C(c1cccc(S(=O)(=O)Nc2ccccc2Cl)c1)N1CCN(c2ccccc2O)CC1 returned D2 ag-1 0, D2 ag-2 15, D2 PAM-1 7, D2 antagonist 14, D2 PAM-2 -1, D3 ag 11% and D2 ag-3 8%.
O=C(c1ccc(Cl)c(S(=O)(=O)N2CCCCC2)c1)N1CCCC(C(F)(F)F)C1 (stereo not given) was read as D2 ag-1 0, D2 ag-2 3, D2 PAM-1 -6, D2 antagonist 22, D2 PAM-2 -1, D3 ag 0% and D2 ag-3 0%.

Assay outcomes as filed in PubChem.
